Among all 410,000 compounds or so, about 820 (0.2%) were called active. A call without a number means that no potency is given here. Inconclusive results (about 2%) are left out. This is one part of a sample in which actives are shown more often than they occur. Calls follow the shape of the dose curve; as a rule, active = well fitted activation curve with a large enough effect; inconclusive = small, poorly fitted or top-dose-only effect; inactive = flat fitted curve, though single readings scatter; cell line not stated here.
Test: A Quantitative High throughput Screen to Identify Chemical Modulators of PINK1 Expression; also: nearly all actives have a fitted effect of over 65% in size
Settings: PINK1 immunofluorescence, high-content cytometry, 24 h; series mostly up to 76.6 µM
Text: The overall goal of this project is to develop new tools for understanding and treating the mitochondrial basis for neurodegenerative disease such as Parkinson's disease (PD). The PINK1 campaign was developed from recent data pointing towards mitochondrial dysfunction as a major contributor to dopaminergic neuron loss. The discovery of PINK1/Parkin mediated mitophagy has highlighted the potential for mitochondrial quality control as a novel target for therapeutic intervention. […] A second aim of this project is the development of chemical probes to study the mechanics of mitochondrial quality control. As the PINK1/Parkin mitophagy pathway is a relative recent discovery, no specific chemical probes are available that modulate the process. Presently, only crude tools that cause nonspecific mitochondrial damage are available. To advance the understanding of mitophagy, specific, well characterized chemicals that target various steps of mitophagy regulation need to be developed. New chemical probes may have the ability to dynamically manipulate mitophagy in model organisms such as rodents and zebrafish, advancing our understanding of the process in development and disease. This HTS campaign seeks to discover an activator of PINK1 expression by modulation at the level of post-translational processing.
The PINK1 assay determines the amount and localization of PINK1 protein in a cell using a combination of immunofluorescence and cell staining. The goal of the assay is to determine small molecules that can increase the expression of Pink1 on or inside the cell's mitochondria (ideally without mitochondrial depolarization) using a stable cell line. Since PINK1 protein is rapidly degraded in un-perturbed cells, compounds that induce the enhancement of PINK1 protein expression are identified by determining PINK1 immunofluorescence in conjunction with a mitochondrial, cell, and nuclear marker post fixation. To facilitate rapid high content screening, the primary assay is run in a decision-based HTS mode where compound titration data collected by laser-scanning microplate cytometers is processed and only promising compound series are passed off for high content drill down.
1 Add cells to black, clear-bottom, low-base 1536-well plates 6 uL (250 cells/well)
2 Incubate in TC incubator (12 hours)
3 Pin compounds or DMSO controls 23 nL (5 concentrations per compound set)
4 Dispense CCCP to control columns
5 Incubate in TC incubator 24 hours
6 Aspirate media and fix cells (5 uL of fixative containing nuclear dye)
7 Incubate 15 minutes at RT
8 Wash in PBSTween (12 uL/well)
9 Wash in PBSTriton (12 uL/well)
10 Aspirate wash and add Blocking buffer (4 uL/well)
12 Aspirate block and add primary antibodies 3.5 (uL/well)
13 Incubate 12 hours at 10 degrees C
14 Wash in PBSTween-20 two times (12 uL/well)
15 Aspirate wash and add secondary antibodies (12 uL/well)
17 Wash in PBSTween (12 uL/well)
18 Wash in PBSTween with cell stain (12 uL/well)
19 Read plates on Acumen EX3 and determine Wells2Cells coordinates
Potency is read from the fitted curve at half-maximal effect.

Structure (SMILES)	Potency
COc1cccc(-c2ccc(O)c(CNC3CN4CCC3CC4)c2)n1 (centres undefined)	inactive
Cn1cc(/C=C/c2nc3ccccc3c(=O)n2-c2ccccc2)c2ccccc21	inactive
COc1cccc(N2C(=O)NC(=O)/C(=C\c3cn(C)c4ccccc34)C2=O)c1	39.8 µM (active)
c1ccc(N2CC[C@@]3(CCCNC3)C2)nc1	inactive
CCc1nc2ccccc2c(=O)n1-c1cccc(OC)c1	inactive
CCOc1ccc(-c2cc(C)[n+](CCN(CC)CC)c(-c3ccc(OCC)cc3)c2)cc1	15.8 µM (active)
N#Cc1c(Cl)c(Cl)c(Cl)c(C#N)c1Cl	inactive
COc1cc([C@@H]2c3cc4c(cc3[C@H](OC(C)=O)[C@H]3COC(=O)[C@H]23)OCO4)cc(OC)c1OC	inactive
c1ccc(CN2CC[C@@]3(CCCNC3)C2)cc1	inactive
